Data as given in PubChem BioAssay (NCATS).
Several values for one entry are separate records, joined by “and”; a condition that tells them apart may be missing. Equal values may be shown once. Results filed as inconclusive are left out. A number with no mark means an inactive call. Activity calls are given as the source filed them. Calls follow the shape of the dose curve; as a rule, active = well fitted cell-killing curve with a large enough effect; inconclusive = small, poorly fitted or top-dose-only effect; inactive = flat fitted curve, though single readings scatter.
Potency is read from the fitted curve at half-maximal effect.

Test: qHTS of pediatric cancer cell lines to identify multiple opportunities for drug repurposing: Primary screen for RD cells (AID 1347104); also: nearly all actives have a fitted effect of over 55% in size
Settings: RD rhabdomyosarcoma viability, CellTiter-Glo luminescence, 48 h; series mostly up to 46 µM; activity change, negative = cytotoxic: at the top concentration
From the text: Drug repurposing or repositioning has been offered as a strategy for drug development in oncology programs. This approach has special potential for childhood cancers and other rare or orphan diseases, where the expected return on new drug development has been a disincentive to pharmaceuticals. […] In this project we exploit the poly-pharmacology of drugs to discover new indications via phenotypic screening of a panel of 19 well-characterized cell lines derived from solid tumors seen in children and adolescents. The goal is to identify approved drugs with previously unrecognized anticancer properties that has the potential to reveal new mechanisms and biological processes involved in carcinogenesis or drug resistance. We employed a titration-based paradigm (quantitative high-throughput screening or qHTS), where all compounds were tested at multiple concentrations for their effect on cell viability. Concentration-response curves (CRCs) were derived directly from the primary screen, and both potency and efficacy values were used to identify compounds with robust bioactivity profiles. We screened the NIH Chemical Genomics Center (NCGC) Pharmaceutical Collection (NPC) and Mechanism Interrogation Plate (MIPE) small molecule collections of approved and investigational compounds against these cell lines; and measured metabolically active cells after 48 hours of compound treatment as a proxy for cell viability. […] Assay Submitter: Nathalia J. Martinez, National Center for Advancing Translational Sciences, National Institutes of Health, Rockville, MD, USA; email: natalia.martinez@nih.gov Shen, M et al. Quantitative high-throughput phenotypic screening of pediatric cancer cell lines identifies multiple opportunities for drug repurposing. Oncotarget 2017 Dec 19;9(4):4758-4772. PMID 29435139.
The cells were obtained from University of North Carolina (UNC), Pediatric Preclinical Testing Program (PPT), and Coriell Institute (CI). qHTS cell viability assay: Cells were assayed in growth media at a density of 500-1,000 cells/well. Five microliters of cells were dispensed into 1,536-well, white, solid-bottom, TC-treated plates (Greiner Bio One) using a multidrop dispenser and incubated at 37 degrees C, 5% CO2, under a humidified atmosphere for 5 hours. Twenty-three nanoliters of compounds and controls (neutral control DMSO or positive control bortezomib at final concentration of 2.3 µM) were subsequently transferred by Kalypsys pintool. For primary screens, the MIPE collection was tested at 11-point dilutions (final concentrations range from 0.78 nM to 46 µM) and the NPC collection at 8-point dilutions (final concentrations range from 0.59 nM to 46 µM). Compounds tested in follow-up screens were assayed at 11-point dilutions. Cells were incubated for 48 hours, followed by addition of 3 µL of CellTiter-Glo (Promega). After a 15 min incubation at room temperature, samples were analyzed for luminescence intensity using a ViewLux High-throughput CCD imager equipped with clear filters.
In the case of OC[C@H]1O[C@@H](n2cnc3c2NC=NC[C@@H]3O)C[C@H]1O, the “activity change, negative = cytotoxic” value is reported as -0.833%.
In the case of CNC(=O)c1ccc2cc(C3(O)CCn4cncc43)ccc2c1 (stereo not given), the “activity change, negative = cytotoxic” value is reported as -7.46%.
In the case of O=C(CCCCCCC(=O)Nc1ccccc1)NO, the Potency is reported as 5.31 µM (active) and 6.62 µM (active).
For COC(=O)N[C@H](C(=O)N1CCC[C@@H]1c1ncc(-c2ccc(-c3ccc(-c4cnc([C@@H]5CCCN5C(=O)[C@@H](NC(=O)OC)C(C)C)[nH]4)cc3)cc2)[nH]1)C(C)C, the Potency was 33.2 µM (active).
With O=C1NC(=O)C(=Cc2cccc(C(F)(F)F)c2)S1 the “activity change, negative = cytotoxic” value was -10.9%.
With CC(C)n1nc(-c2ccc3oc(N)nc3c2)c2c(N)ncnc21 the Potency was 0.0296 µM (active).
With O=C(OCC#CCSc1nnc(-c2cccc3ccccc23)o1)c1cc2ccccc2s1 the “activity change, negative = cytotoxic” value was -3.1%.
In the case of COCCOC(=O)C1=C(C)NC2=C(C(=O)CC(c3ccccc3OC)C2)C1c1cccc(O)c1 (stereo not given), the Potency is reported as 18.7 µM (active).
With O=c1cc(-c2ccccc2)oc2cc(O)cc(O)c12 the “activity change, negative = cytotoxic” value was 18.9%.
With COc1cc(O)c2c(c1)C(=O)c1cc(C)cc(O)c1C2=O the “activity change, negative = cytotoxic” value was -4.16% [at 16.1 µM].
In the case of O=c1cc(-c2ccc(O)cc2)oc2cc(O)cc(O)c12, the Potency is reported as 2.96 µM (active).
In the case of CC=CCC=CCCC(=O)[C@H]1O[C@@H]1C(N)=O, the “activity change, negative = cytotoxic” value is reported as -28.4%.
For CCOc1ccc(Nc2nc(-c3c(C)nc4ccccn34)cs2)cc1, the “activity change, negative = cytotoxic” value was -43.5%.
For CC(C)NCC(O)COc1cccc2[nH]ccc12 (stereo not given), the “activity change, negative = cytotoxic” value was -9.49%.
For Nc1ncnc2c1ncn2[C@@H]1O[C@@H](CO)[C@H](O)[C@H]1O, the “activity change, negative = cytotoxic” value was 8.13%.
With CON=C(C(=O)N[C@@H]1C(=O)N2C(C(=O)OCOC(=O)C(C)(C)C)=C(C=Cc3scnc3C)CS[C@H]12)c1csc(N)n1 the “activity change, negative = cytotoxic” value was -18.3%.
In the case of O=c1cc(-c2ccccc2)oc2cc(O)c(O)c(O)c12, the “activity change, negative = cytotoxic” value is reported as 0.2%.
In the case of NS(=O)(=O)c1cccc2c1C(=O)c1cccc(O)c1C2=O, the Potency is reported as 0.526 µM (active).
For CS(=O)c1ccc(-c2nc(-c3ccc(F)cc3)c(-c3ccncc3)[nH]2)cc1 (stereo not given), the Potency was 42.9 µM (active).
In the case of COc1ccc2c(Oc3ccc(NC(=O)c4c(C)n(CC(C)(C)O)n(-c5ccccc5)c4=O)nc3)ccnc2c1, the “activity change, negative = cytotoxic” value is reported as -10.5%.
In the case of C[C@H](NC(=O)c1sccc1OCc1ccc(Cl)cc1)c1ccccc1, the Potency is reported as 29.6 µM (active).
For CC(=O)CCCCn1c(=O)c2c(ncn2C)n(C)c1=O, the “activity change, negative = cytotoxic” value was 3.64%.
For O=C(Nc1ccccc1-c1cn2c(CN3CCNCC3)csc2n1)c1cnc2ccccc2n1, the Potency was 33.2 µM (active).
With CO[C@H]1C[C@@H]2CC[C@@H](C)[C@@](O)(O2)C(=O)C(=O)N2CCCC[C@@H]2C(=O)O[C@H]([C@H](C)C[C@@H]2CC[C@H](OP(C)(C)=O)[C@H](OC)C2)CC(=O)[C@H](C)C=C(C)[C@@H](O)[C@@H](OC)C(=O)[C@H](C)C[C@H](C)C=CC=CC=C1C the “activity change, negative = cytotoxic” value was -13.8%.
For CC[C@]1(O)C[C@@H]2CN(CCc3c([nH]c4ccccc34)[C@@](C(=O)OC)(c3cc4c(cc3OC)N(C)[C@H]3[C@@](O)(C(=O)OC)[C@H](OC(C)=O)[C@]5(CC)C=CCN6CC[C@]43[C@@H]65)C2)C1, the Potency was 21.1 nM (active) and 211 nM (active).
In the case of CCOC(=O)C1=C(N)Oc2ccc(Br)cc2C1C(C#N)C(=O)OCC (stereo not given), the Potency is reported as 29.6 µM (active).
For O=c1cc(N2CCOCC2)oc2c(-c3cccc4c3sc3ccccc34)cccc12, the Potency was 13.2 µM (active).
With CCN(CC)CCNC(=O)c1ccc(N)cc1 the “activity change, negative = cytotoxic” value was 7.7%.
For O=C(O)CCC1CCC(c2cc(F)ccc2F)(S(=O)(=O)c2ccc(Cl)cc2)CC1 (stereo not given), the Potency was 14.8 µM (active).
In the case of CN1[C@@H]2CCC[C@@H]1CC(NC(=O)c1nn(C)c3ccccc13)C2 (stereo not given in full), the “activity change, negative = cytotoxic” value is reported as 0.499%.
In the case of O=C1c2ccccc2-[n+]2ccc3c([nH]c4ccccc43)c21, the Potency is reported as 1.87 µM (active).
For COc1ccccc1N1CCN(CCCNc2cc(=O)n(C)c(=O)n2C)CC1, the “activity change, negative = cytotoxic” value was 1.65%.
For COc1cc2ncnc(Nc3ccc(F)c(Cl)c3)c2cc1OCCCN1CCOCC1, the Potency was 6.79 µM (active) and 23.7 µM (active).
For O=c1c(-c2ccc(O)cc2)coc2cc(O[C@@H]3O[C@H](CO)[C@H](O)[C@H](O)[C@H]3O)ccc12, the “activity change, negative = cytotoxic” value was 11.4%.
With O=C(NCc1ccccc1)c1csc(Nc2ccncn2)n1 the Potency was 29.6 µM (active).
In the case of O=C(CCc1ccc(O)cc1)c1c(O)cc(O)cc1O[C@@H]1O[C@H](CO)[C@H](O)[C@H](O)[C@H]1O, the “activity change, negative = cytotoxic” value is reported as -10.3%.
With COc1ccc(-c2coc3cc(O)cc(O)c3c2=O)cc1 the “activity change, negative = cytotoxic” value was -12%.
With COc1cc2nc(-c3ccc(N4CCN(C)CC4)cc3)nc(NCCN3CCOCC3)c2cc1OC the Potency was 0.0418 µM (active).
With C=C1C(=O)[C@@]23C(CC[C@@H]1[C@H]2O)[C@@]12CO[C@]3(O)[C@@H](O)[C@@H]1C(C)(C)CC[C@@H]2O (stereo not given in full) the Potency was 9.35 µM (active).
For CCCCCN(C)CCC(O)(P(=O)(O)O)P(=O)(O)O, the “activity change, negative = cytotoxic” value was 4.54%.
